Results filed as inconclusive are left out. Entries that show only a call come without a potency. Calls of active or inactive are those of the source. Calls follow the shape of the dose curve; as a rule, active = well fitted cell-killing curve with a large enough effect in the repeat runs; inconclusive = weak or mixed curves, or effect the other way; inactive = flat fitted curve, though single readings scatter.
Potency is read from the fitted curve at half-maximal effect.

The nature of the assay: qHTS assay to identify small molecule antagonists of the androgen receptor (AR) signaling pathway using the MDA cell line - cell viability counter screen (AID 743041; also: nearly all actives have a fitted effect of over 45% in size). The note with it: MDA-kb2 viability, CellTiter-Fluor, 16 h, cells co-treated with R1881 androgen agonist; series mostly up to 70.3 µM. An excerpt:
National Center for Advancing Translational Sciences [NCATS]
NIH Chemical Genomics Center [NCGC]
U.S. Environmental Protection Agency [EPA]
National Institutes of Environmental Health Sciences [NIEHS]
National Toxicology Program [NTP]
U.S. Food and Drug Administration [FDA]
Androgen receptor (AR), a nuclear hormone receptor, plays a critical role in AR-dependent prostate cancer and other androgen related diseases. Endocrine disrupting chemicals (EDCs) and their interactions with steroid hormone receptors like AR may cause disruption of normal endocrine function as well as interfere with metabolic homeostasis, reproduction, developmental and behavioral functions. To identify the compounds that inhibit AR signaling, MDA-kb2 AR-luc cell line (from ATCC, deposited by Wilson et al.) was used to screen the Tox21 10K compound library. MDA-kb2 AR-luc cell line is human breast carcinoma cell line that was stably transfected with a luciferase reporter gene under control of the MMTV promoter containing response elements for both androgen receptor (AR) and glucocorticoid receptor (GR). The cytotoxicity of the Tox21 compound library against the MDA-kb2 AR-luc cell line was tested in parallel by measuring the cell viability using CellTiter-Fluor assay (Promega, Madison, WI) in the same wells.
Tox21 Assay Protocol Summary:
MDA-kb2 AR-luc cells were dispensed at 3,000 cells/4 uL/well of culture medium into white wall/solid-bottom 1536-well plates using a Multidrop Combi (ThermoFisher Scientific, Waltham, MA) dispenser. After the assay plates were incubated at a 37C and 0% CO2 for 5 hr, 23 nL of compounds dissolved in DMSO, positive controls or DMSO only was transferred to the assay plate by a Pintool station (Kalypsys, San Diego, CA), followed by addition of 1 uL of agonist (R1881) in culture medium using a Bioraptr Flying Reagent Dispenser (FRD) workstation (Beckman Coulter, Indianapolis, IN, USA). The plates were incubated at a 37C and 0% CO2 for 16 h. After 15.5 h incubation, 1uL of CellTiter-Fluor reagent (Promega) was added using a Bioraptr FRD to each plate for measuring cytotoxicity. The fluorescence intensity was quantified on a ViewLux plate reader (PerkinElmer, Shelton, CT) following 30 min incubation at 37C and 0% CO2.
On the technique in general: Quantitative high-throughput screening tests each substance at several concentrations.
Turning to `O=C(CCCCCCCCC#CI)Oc1ccccc1`, the Potency result was “inactive”.
Take `CC1CN(c2cc3c(cc2F)c(=O)c(C(=O)O)cn3-c2ccc(F)cc2F)CCN1` (stereo not given): the Potency result is “inactive”.
On to `Cc1ccccc1N1C(=O)c2cc(S(N)(=O)=O)c(Cl)cc2NC1C` (stereo not given), for which the Potency entry was “inactive”.
Regarding `Cc1occc1C(=O)Nc1ccc(C(=O)N2CCC(F)(F)/C(=C\C(=O)N3CCC(N4CCCCC4)CC3)c3ccccc32)cc1`, the Potency entry was “inactive”.
Take `COc1ccccc1N=Nc1c(S(=O)(=O)O)cc2cc(S(=O)(=O)O)cc(NC(C)=O)c2c1O`: the Potency is 45.7 µM (active).
As for `O=C(CCCN1CCC(O)(c2ccc(Br)cc2)CC1)c1ccc(F)cc1`, the Potency result is “inactive”.
In the case of `CCCCC(=O)O[C@]1(C(=O)CO)[C@@H](C)C[C@H]2[C@@H]3CCC4=CC(=O)C=C[C@]4(C)[C@@]3(F)[C@@H](O)C[C@@]21C`, the Potency entry was “inactive”.
On to `CC1=C(C=O)C(C)(C)CCC1`, for which the Potency result is “inactive”.
Turning to `Cc1c(C(=O)NN2CCCCC2)nn(-c2ccc(Cl)cc2Cl)c1-c1ccc(Cl)cc1`, the Potency entry was “inactive”.
As for `CN1C(=O)CC(C)(c2ccccc2)C1=O` (stereo not given), the Potency entry is “inactive”.
To `CCC(C)(C)C1CCC(O)CC1` (stereo not given) belongs “inactive”; to `Brc1cc(-c2ccc(Br)c(Br)c2Br)cc(Br)c1Br`, “inactive”; to `CNCCCC1c2ccccc2C=Cc2ccccc21`, “inactive”.
In the case of `C=CC(=C)CCCC(C)(C)OC(C)=O`, the Potency result was “inactive”.
On to `NC(=O)N(O)[C@@H]1COc2cc(OCc3ccccc3)ccc21`, for which the Potency result is “inactive”.
As for `Cc1nc2ccccc2s1`, the Potency entry was “inactive”.
Take `N#C[C@@H]1C[C@@H]2C[C@@H]2N1C(=O)[C@@H](N)C12CC3CC(CC(O)(C3)C1)C2`: the Potency entry was “inactive”.
To `Cc1cc(OI)c(C(C)C)cc1-c1cc(C(C)C)c(OI)cc1C` belongs “inactive”; to `CCOC(=O)c1ccccc1OC`, “inactive”.
Under `CC(CCO)CCc1ccccc1` (stereo not given) stands “inactive”; under `CC(C)(C)C(=O)C(Oc1ccc(Cl)cc1)n1ccnc1` (stereo not given), “inactive”; under `CCCCN(CCCC)C(=S)SSC(=S)N(CCCC)CCCC`, “inactive”.
As to `CCC(C)(O)CCC=C(C)C` (stereo not given), the Potency result was “inactive”.
For `CN1CCN(c2c(F)cc3c(=O)c(C(=O)O)cn4c3c2OCN4C)CC1`, the Potency entry is “inactive”.
As to `CN1CCCN=C1/C=C/c1cccs1`, the Potency entry was “inactive”.
With `CCOC(=N)CC(=O)OCC`, the Potency result was “inactive”.
In the case of `CC1=NN(c2ccc(C(=O)O)cc2)C(=O)C1`, the Potency entry was “inactive”.
For the compound `C1COCO1`, the Potency result was “inactive”.
On to `c1ccc(COCc2ccccc2)cc1`, for which the Potency result was “inactive”.
To `ON(Cc1ccccc1)Cc1ccccc1` belongs “inactive”; to `C[Si]1(C)O[Si](C)(C)O[Si](C)(C)O1`, “inactive”.
Regarding `Cc1cc(O)c(C(C)C)cc1Cl`, the Potency result is “inactive”.
Under `Cc1cnc(C)c(C)n1` stands “inactive”.
To `CCCC1C(CC)=CC(CC)=CN1c1ccccc1` (stereo not given) belongs 54.5 µM (active); to `CC(C)CCCCCOC(=O)CCCCC(=O)OCCCCCC(C)C`, “inactive”.
To `CC(=O)Nc1ccccc1C` belongs “inactive”; to `CCC(C(=O)OCCN(CC)CC)c1ccccc1` (stereo not given), “inactive”.
Take `Nc1ccc(S(=O)(=O)O)c(N)c1`: the Potency entry was “inactive”.
`CCCCCCCCCCCC(=O)[O][Sn]([CH2]CCC)([CH2]CCC)[O]C(=O)CCCCCCCCCCC`: the Potency entry is “inactive”.
Under `CCCCN(CCCC)CCCOC(=O)c1ccc(N)cc1` stands “inactive”.

The values above are taken from PubChem BioAssay (Tox21).
